# In the library only some 9% were active in any assay of this set; here they are far more common.
# HTT aggregate – mutant huntingtin aggregation inhibition. Potency, µM (series often up to 46.1 µM), without a hit: at the top dose activity change, negative = inhibition, hits mostly inhibitors. PC12 HttQ103-GFP aggregates, Acumen cytometry, 40 h. hit rate 1.1% among 220,000; note: % is set by controls: 0 for no effect and ±100 for the full control effect; nearly all actives have a fitted effect of over 60% in size
#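 Ecdysone-promoter PC12 model expressing HTT exon 1 Q103 fused to GFP, induced by tebufenozide at 100 nM final. Compounds titrated; aggregates sized 1–25 µm scored on a 488 nm laser cytometer.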
# HTT cytoprotect – Huntington cell model cytoprotection by ATP luminescence; PC12 HTT-Q103 induced, cytoprotection, ATP luminescence, 40 h; Potency, µM (series often up to 56.4 µM), for the others: cytoprotection (ATP increase), usual class: activators; hit rate 0.14% among 230,000; AID 1471; note: % of control where 0% means no effect; nearly all actives have a fitted effect of over 45% in size
#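 Quantitative HTS on tebufenozide-induced (100 nM) PC12 cells expressing HTTQ103 exon 1–GFP; compounds tested as a concentration series; survival measured via cellular ATP.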
# HPGD block – HPGD (human) dehydrogenase inhibition. P15428. purified HPGD, NADH fluorescence kinetic, PGE2 substrate. Potency, µM, for inactives: at the highest dose activity change, negative = inhibition, most hits filed as inhibitors. hit rate 4.3% among 150,000. AID 894; active = well fitted inhibition curve with a large enough effect, not every such curve was filed as active; inconclusive = small, poorly fitted or top-dose-only effect, or another doubt; inactive = no such curve, though single readings can be large or run the other way; note: % is set by controls: 0 for no effect and ±100 for the full control effect
#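 20 nM HPGD preincubated 15 min at room temperature with compound in 50 mM Tris-HCl pH 8, 0.01% Tween 20. Started with 1 mM NAD+ and 30 uM prostaglandin E2; NADH fluorescence (360/450 nm) read 5 times over 30-s intervals, last minus first.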
# ALDH1A1 block – blocks purified human ALDH1A1 activity; P00352; Purified ALDH1A1, NADH fluorescence, propionaldehyde substrate; Potency, µM (top dose mostly 75.3 µM), inactives show top-dose activity, negative = inhibition, hits mostly inhibitors; hit rate 7.3% among 220,000; AID 1030; active = well fitted inhibition curve with a large enough effect, not every such curve was filed as active; inconclusive = small, poorly fitted or top-dose-only effect, or another doubt; inactive = no such curve, though single readings can be large or run the other way;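 note: plate controls were no enzyme wells and a reference inhibitor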
# Target sequence (P00352 whole entry, looked up): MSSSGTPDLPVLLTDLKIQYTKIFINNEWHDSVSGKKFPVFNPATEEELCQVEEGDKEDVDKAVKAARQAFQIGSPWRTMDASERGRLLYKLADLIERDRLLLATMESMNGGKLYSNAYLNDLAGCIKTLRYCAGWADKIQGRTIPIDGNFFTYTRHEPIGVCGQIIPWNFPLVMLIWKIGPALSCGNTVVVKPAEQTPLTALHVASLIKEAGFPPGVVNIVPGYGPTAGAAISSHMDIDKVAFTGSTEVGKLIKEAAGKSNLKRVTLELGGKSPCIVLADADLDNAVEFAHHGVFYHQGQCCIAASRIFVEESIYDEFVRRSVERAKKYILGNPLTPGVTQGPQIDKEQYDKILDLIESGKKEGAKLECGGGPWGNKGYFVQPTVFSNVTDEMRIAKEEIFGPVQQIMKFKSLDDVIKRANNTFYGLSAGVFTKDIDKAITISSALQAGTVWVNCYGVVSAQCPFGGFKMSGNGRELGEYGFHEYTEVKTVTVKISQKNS
# LMNA splice mod – LMNA splicing modulation | Potency, µM (series often up to 46.1 µM), for the others: at the top dose ratio change, negative = inhibition, hits mostly inhibitors | HeLa LMNA splicing GFP/RFP minigene ratio, 48 h | hit rate 0.01% among 200,000; active = well fitted inhibition curve with a large enough effect in the signal ratio, with a control signal flat, not every such curve was filed as active; inconclusive = small, poorly fitted or top-dose-only effect, or effect the other way, or a change in a side signal; the % refers to the signal ratio; note: % is set by controls: 0 for no effect and ±100 for the full control effect
#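 Read-out is the ratio of GFP to DsRed2 object intensity, acquired by 488 nm laser-scanning cytometry on HeLa lamin A-EGFP minigene reporter cells. Compound incubation 48 hrs at 37 °C in Opti-MEM with 2% FBS; DMSO 0.5% final.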
# Luc counter – counter-screen: inhibitors of Kinase-Glo firefly luciferase | Kinase-Glo luciferase, ATP luminescence, 8 min | Potency, µM (titrated, usually from 38.3 µM), for the others: at the highest dose activity change, negative = inhibition, actives largely listed as inhibitors | hit rate 0.28% among 200,000; note: % is set by controls: 0 for no effect and ±100 for the full control effect; nearly all actives have a fitted effect of over 60% in size
#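 Compound is pinned into ATP-containing buffer (10 uM ATP, imidazole pH 7.2, 7 mM MgCl2). Kinase-Glo luciferase reagent is then added. Light output is recorded following an 8-min room-temperature incubation.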
# An asterisk follows results filed as active; ? = inconclusive; . = no result shown; [ ] = remark or other dose. Unless noted, calls come from the whole dose curve; as a rule, active = well fitted curve in the direction sought with a large enough effect; inconclusive = small, poorly fitted or top-dose-only effect, or another doubt; inactive = no such curve, though single readings can be large; an effect the other way counts as inactive or inconclusive. Potency is the fitted concentration of half-maximal effect.
SMILES,HTT aggregate,HTT cytoprotect,HPGD block,ALDH1A1 block,LMNA splice mod,Luc counter
CCOC(=O)C1CCCN(C2CC(=O)N(c3cccc(C(F)(F)F)c3)C2=O)C1 (stereo not given),23%,13%[10 µM],-5%,8.9µM*,-1%,4%
CN(CCCNC(=O)c1cc2c(Cl)nc3ccccc3c2s1)Cc1ccccc1,?,-67%,.,28µM*,?,0%
Cc1ccc2occ(C3N[C@H](C(=O)O)CS3)c(=O)c2c1 (stereo not given in full),10%,-24%,-9%,1.4µM*,2%,-1%
Cc1cc(C(=O)N/N=C/c2ccc3c(c2)OCO3)c(C)o1,-5%[9.22 µM],-15%[10 µM],.,6%,6%[46 µM],13µM*
O=C1C(=Cc2ccc(Br)o2)C(=O)c2ccccc21,-18%,24%[10 µM],32µM*,-4%,-14%,-7%
Cc1ccc(NC(=O)CN(C)C2CCCCC2)cc1Br,3%[9.22 µM],1%[10 µM],.,28µM*,.,-1%
CCS(=O)(=O)n1nc(-c2ccccc2)nc1NCc1ccco1,2%,5%[10 µM],5%,-13%,-5%,0%
Nc1nc2cc(S(=O)(=O)NC3=NCCCCC3)ccc2s1,-12%[9.22 µM],5%[10 µM],.,.,.,.
Cc1cc(C)c(C#N)c(SCc2ccccc2[N+](=O)[O-])n1,-6%,3%[10 µM],-19%,18µM*,-8%,1%
O=c1n(Cc2ccccc2Cl)c2sc3c(c2c2ncnn12)CCCC3,0%,3%,-9%,0%,5%,-3%
CCCN1C(=O)C(Cc2nc3ccccc3c(=O)n2C)c2ccccc21 (stereo not given),10%,-20%,-6%,0.28µM*,8%,-3%
COc1ccc(-c2csc(N)n2)cc1F,18%,13%[10 µM],.,11µM*,7%[46 µM],-5%
NC(=O)CSc1nc2ccccc2c(=O)n1Cc1ccco1,-23%,5%[1.9 µM],-7%,?,-8%,5%
CSc1cccc(NS(=O)(=O)c2ccc(C(C)=O)cc2)c1,-18%[9.22 µM],23%[10 µM],.,.,.,.
Cc1c(/C=N/NC(=O)c2ccccc2O)c2ccccn2c1C(=O)c1ccc(F)cc1,-4%,3%[0.074 µM],28µM*,-10%,?,-4%
O=C(c1cccc(F)c1)N1CCCN(C(=O)c2cccc(F)c2)CC1,-2%,-6%[10 µM],0%,-7%,0%,-2%
O=C1C2C3C=CC(C3)C2C(=O)N1c1nccs1 (stereo not given),-12%,-8%[10 µM],-12%,5%,-10%,-2%
CC(=O)Nc1ccc(NC(=O)c2ccc(-n3c(C)ccc3C)cc2)cc1,-18%,-19%[10 µM],25µM*,22µM*,15%,6%
Cc1cc(C)n(C(=O)COc2ccc(Cl)cc2Cl)n1,-9%,14%[10 µM],-10%,4%,-11%,-2%
COc1cccc(-c2noc(CCC(=O)NCC3CCCO3)n2)c1 (stereo not given),-14%,-5%,.,5%,.,3%
CCCOc1ccc(Br)cc1/C=N/O,-13%,7%,10µM*,-2%,13%,1%
O=C(CC1Nc2ccccc2NC1=O)NCc1cccnc1 (stereo not given),-6%,-4%,?,?,0%,-5%
CC(=O)NCC1=C(NC(C)=O)C2CC1C(C)(C)C2C (stereo not given),-4%,-6%[0.074 µM],-11%,-47%,5%,-3%
O=C(Nc1cccc(S(=O)(=O)N2CCCCC2)c1)c1ccc2c(=O)n3c(nc2c1)CCCCC3,-9%,29%[10 µM],.,2.5µM*,?,.
CC(C)(C=O)C1=CC(=O)c2ccccc2C1=O,?,-45%[10 µM],7.1µM*,1.6µM*,?,1%
CCOc1ccccc1NC(=O)CCSc1nc2n[nH]c(C)c2c(=N)n1-c1ccccc1Cl,22%,-12%,?,-4%,8%,0%
CCC(=O)OCc1c(C(F)(F)F)nn(C)c1Sc1ccc(F)cc1,-31%,0%,-13%,-1%,18%,-4%

# Source: PubChem
